RORg inh: blocks mouse ROR gamma transcriptional activity; AID 2551; P51450; Drosophila S2 Gal4-RORgamma UAS-luciferase reporter, 20 h; 310,000 compounds, 5.4% hits; Potency, µM (series often up to 53.6 µM), for the others: at the top dose activity change, negative = inhibition, hits mostly inhibitors; also: nearly all actives have a fitted effect of over 60% in size
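Compounds are pin-transferred onto Drosophila Schneider cells expressing a copper-inducible Gal4–ROR gamma transactivation domain fusion. After 1 hr, copper sulfate is added to 700 uM final; luciferase is read 20 hr later.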
TDP1 cell CPT: DT40-hTDP1 cell growth loss with CPT | chicken DT40 Tdp1-/-;hTDP1 cells + 20 nM CPT, ATP luminescence, 48 h | Potency, µM (highest dose often 46.2 µM), for the others: at the highest dose activity change, negative = growth inhibition, actives largely listed as inhibitors | 420,000 compounds, 12% hits | AID 686979; also: nearly all actives have a fitted effect of over 55% in size
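Cell growth measured by CellTiter-Glo luminescence after a minimum 48 h, 37 C compound exposure with 20 nM CPT in Tdp1-knockout DT40 cells stably expressing hTDP1, seeded 400/well; qHTS titration format.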
TDP1 block: inhibitors of human tyrosyl-DNA phosphodiesterase TDP1; 350,000 compounds, 0.28% hits; Potency, µM (top dose mostly 130 µM), without a hit: at the highest dose activity change, negative = inhibition, most hits filed as inhibitors; recombinant TDP1, AlphaScreen DNA substrate cleavage; Q9NUW8; also: nearly all actives have a fitted effect of over 40% in size
Target sequence (Q9NUW8 whole entry, looked up): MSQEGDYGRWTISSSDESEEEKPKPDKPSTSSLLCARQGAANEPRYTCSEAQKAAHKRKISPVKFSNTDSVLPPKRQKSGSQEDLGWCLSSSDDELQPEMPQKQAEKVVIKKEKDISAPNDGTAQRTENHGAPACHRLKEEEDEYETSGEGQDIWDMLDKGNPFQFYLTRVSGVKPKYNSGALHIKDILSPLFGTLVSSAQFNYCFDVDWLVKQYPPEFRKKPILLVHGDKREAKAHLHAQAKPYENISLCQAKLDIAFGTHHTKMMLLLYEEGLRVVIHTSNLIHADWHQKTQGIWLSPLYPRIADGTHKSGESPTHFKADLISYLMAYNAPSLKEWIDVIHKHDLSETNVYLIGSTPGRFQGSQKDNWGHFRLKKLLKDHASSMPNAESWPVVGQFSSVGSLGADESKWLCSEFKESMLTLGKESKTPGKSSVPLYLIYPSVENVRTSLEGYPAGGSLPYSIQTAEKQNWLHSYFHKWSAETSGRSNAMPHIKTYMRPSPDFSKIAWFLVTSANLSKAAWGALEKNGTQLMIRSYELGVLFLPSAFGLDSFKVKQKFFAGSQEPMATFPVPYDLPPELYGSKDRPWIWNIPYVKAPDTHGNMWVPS
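Tdp1 1 nM final; 15 min RT w/ cpd; substrate 15 nM, 5 min; beads 10 ug/ml, 10 min; AlphaScreen read. Neg ctrl: no enzyme.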
VP16 counter: inhibits Gal4-VP16 luciferase reporter, ROR gamma counter-screen. Drosophila S2 Gal4-VP16 UAS-luciferase, luminescence, 20 h. Potency, µM (top dose mostly 53.6 µM), for the others: at the highest dose activity, negative = inhibition, hits mostly inhibitors. 310,000 compounds, 3.5% hits;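 also: Gal4-VP16 expression switched on by copper sulfate through the metallothionein promoter; nearly all actives have a fitted effect of over 50% in size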
TDP1 cell noCPT: qHTS for Inhibitors of human tyrosyl-DNA phosphodiesterase 1 (TDP1): qHTS in cells in absence of CPT. DT40 Tdp1-/- hTDP1 cells, no CPT, ATP luminescence, 48 h. 420,000 compounds, 15% hits. Potency, µM (top dose mostly 46.2 µM), for the others: top-dose activity change, negative = growth inhibition, actives largely listed as inhibitors; also: nearly all actives have a fitted effect of over 55% in size
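DT40 Tdp1-/-;hTDP1 cells, no CPT (DMSO vehicle only), 400 cells/well; compounds pin-transferred; ≥48 hr, 37 °C; CellTiter-Glo 30 min RT dark, luminescence read.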
Starred values were filed as active, the others as inactive; ? = inconclusive; / = no result given; [ ] = another dose, or the depositor's remark. An excerpt weighted towards active compounds, which were near 19% of everything screened. Calls follow the shape of the dose curve; as a rule, active = well fitted curve in the direction sought with a large enough effect; inconclusive = small, poorly fitted or top-dose-only effect, or another doubt; inactive = no such curve, though single readings can be large; an effect the other way counts as inactive or inconclusive. % is scaled to controls: 0 for no effect and ±100 for the full control effect; potency is read from the fitted curve at half-maximal effect.

SMILES	RORg inh	TDP1 cell CPT	TDP1 block	VP16 counter	TDP1 cell noCPT
CC1CCCN(Cc2nc3c(c(=O)n(C)c(=O)n3C)n2Cc2c(F)cccc2Cl)C1 (configuration not stated)	16%	8.2µM*	-2%	?	9.2µM*
Cc1occc1-c1nnc(SCC(=O)N(C)c2ccccc2)n1C	/	1%	/	/	-6%
Cc1ccc(F)cc1C(=O)N1CCCC(c2cc(C(=O)NCc3ccc(F)cc3)no2)C1 (configuration not stated)	/	?	/	/	15µM*
Cc1cc2nc(Cl)c(Cl)nc2cc1C	3%	-7%	/	-3%	8%
O=C(CN1CCN(S(=O)(=O)c2ccc(F)cc2)CC1)Nc1ccccc1C(=O)NC1CC1	/	-20%	6%	/	?
CC(C)CCNc1nc(-c2ccco2)c2c(c1C#N)CCCC2	-2%	?	/	11%	?
Cc1c(NC(=S)N/N=C\c2ccccc2O)c(=O)n(-c2ccccc2)n1C	?	?	7%	-21%	21µM*
O=C(Nc1ccc([N+](=O)[O-])cc1)Nc1ccc(OC(F)F)c(Cl)c1	?	2.3µM*	3%	13µM*	1.6µM*
CC1CCC(C(C)C)C(OC(=O)COC(=O)c2ccc(N)cc2)C1 (configuration not stated)	32%	?	2%	16µM*	?
O=C(N/N=C/C=C/c1ccccc1)c1ccccn1	-36%	3%	6%	-17%	0%
COc1ccc(NS(=O)(=O)c2cccc(C(=O)N3CCN(C(=O)c4ccco4)CC3)c2)cc1	/	9.2µM*	-1%	/	-27%
CC(=O)Nc1cccc(C2=CC(c3ccco3)n3ncnc3N2)c1 (configuration not stated)	6.3µM*	/	8%	-14%	/
O=C(NCCc1c[nH]c2ccccc12)OCCCCOC(=O)NCCc1c[nH]c2ccccc12	/	18µM*	6%	/	23µM*
Cc1csc2nc(CNS(=O)(=O)c3ccc4c(c3)CCCC4)cn12	3%	?	7%	-9%	9.2µM*
Cc1ccc(-n2cc(CNCCc3cscn3)c(-c3ccc(F)cc3)n2)cc1	-44%	?	6%	27%	23µM*
CC(=O)C1=CCC(c2ccc(C)cc2)N(S(=O)(=O)c2ccc(Cl)cc2)C1 (configuration not stated)	/	?	/	/	16µM*
COc1cc(/C=C2\SC(N3CCc4ccccc4C3)=NC2=O)cc(OC)c1OC	?	21µM*	3%	-13%	16µM*
Cc1nn(-c2ccccc2)c(C)c1C(=O)OCC(=O)NC12CC3CC(CC(C3)C1)C2	40%	?	2%	-4%	23µM*
COc1cccc(CNC(=O)COC(=O)CNC(=O)c2ccc(-c3ccccc3)cc2)c1	/	-21%	-2%[56.1 µM]	/	-27%
Cc1ccc(-c2nc3ncccn3c2NC2CCCCC2)o1	3%	?	5%	25%	?
Cc1nc(-n2nc(C)c(Cc3ccccc3Cl)c2C)sc1C(=O)N1CCC(C)CC1	/	-8%	-3%	/	-13%
CCCN1CCN(C(=O)Cn2nc(CC)n3c(cc4sccc43)c2=O)CC1	-32%	7%	/	-2%	1%
CN(C)c1ccc(/C=C(\C#N)c2ccccn2)cc1	7.1µM*	-28%	3%	7.9µM*	23µM*
Nc1nc2ccccc2n1CCOc1ccc(F)cc1	-27%	?	/	-5%	23µM*
C=CCn1c(=O)c2ccccc2n2c(SCC(C)=O)nnc12	11%	-22%	-17%	4%	1%
SMILES	RORg inh	TDP1 cell CPT	TDP1 block	VP16 counter	TDP1 cell noCPT
COc1ccc(C(=O)Nc2nnc(S(=O)(=O)N3CCN(c4ccc(F)cc4)CC3)s2)cc1	/	-10%	3%	/	-19%
COc1ccc(S(=O)(=O)NCC(c2ccco2)N2CCOCC2)cc1OC (configuration not stated)	/	-23%	0%	/	-7%
Cc1cccc(-c2n[nH]c(=S)n2C)c1	?	-12%	3%	?	-2%
COc1ccc(CC(=O)N2CCN(C(=O)Cc3ccc(OC)c(OC)c3)CC2)cc1OC	/	1%	/	/	-13%
CCOC(=O)C1=C(c2ccccc2)N=C2SCC(=O)N2C1c1ccc2c(c1)OCO2 (configuration not stated)	-9%	-3%	4%	-5%	-20%
O=C(NCc1ccccn1)Nc1ccccc1C(F)(F)F	0%	6%	1%	1%	3%
COc1cccc(CNC(=O)c2cccn2-c2nnc(N3CCCC3)s2)c1	/	?	8%	/	?
Cc1ccccc1-c1nc(CN2CCC(C(=O)NCCc3ccccc3)CC2)c(C)o1	/	15µM*	3%	/	21µM*
CC(=O)Nc1ccc(S(=O)(=O)N2CCN=C2SCc2ccc([N+](=O)[O-])cc2)cc1	?	12µM*	5%	?	7.3µM*
CCn1c(C)cc(C(=O)COC(=O)c2ccccc2[N+](=O)[O-])c1C	/	?	8%	/	-21%
COc1ccccc1C(CCNCc1ccccc1)c1ccc(OC(C)C)cc1 (configuration not stated)	?	16µM*	/	-19%	21µM*
O=C(OCc1cccc(Cl)c1)c1cc([N+](=O)[O-])ccc1N1CCOCC1	/	?	3%	/	?
C[C@@H]1CN([C@@H](C)CO)C(=O)Cc2cc(NC(=O)Nc3ccc(F)cc3)ccc2O[C@@H]1CN(C)Cc1ccc(Cl)c(Cl)c1	/	?	4%	/	15µM*
COCCNC(=O)c1ccc2c(c1)N(Cc1cc(C)ccc1C)C(=O)c1ccccc1S2=O (configuration not stated)	/	?	3%	/	15µM*
COc1ccc(N(Cc2ccco2)C(=O)c2ccccc2F)cc1OC	-1%	?	-1%	3%	?
Cc1ccc(NS(=O)(=O)c2cccc(C(=O)N3CCCCC3)c2)cc1	/	-26%	0%	/	?
CCOC(=O)c1cccc(NC(=O)N2CC(CC)Oc3ccccc32)c1 (configuration not stated)	/	?	-3%	/	16µM*
CNc1snc(C)c1C(=O)OCC(=O)N(C)Cc1ccccc1	/	15µM*	1%	/	18µM*
Cc1nc2ccccc2c(=O)n1/N=C/c1ccc(N(C)C)cc1	20%	-1%	8%	2%	-19%
COc1ccccc1N(CC(=O)NC1CC2CCC1C2)S(=O)(=O)c1ccc(C)cc1 (configuration not stated)	38%	?	0%	-5%	?
C=CCNC(=O)c1cnc(-c2ccccc2)nc1-c1ccccc1	-20%	1%	/	3%	?
CC(=O)c1cn(CC(=O)Nc2ccccc2F)c2ccccc12	?	18µM*	/	?	12µM*
